Measurements as given in the supplement of paper PMC11732987, “Enantioselective OTUD7B fragment discovery through chemoproteomics screening and high-throughput optimisation” (Communications Chemistry, 2025).

Legend:
Test in all cases: log2 ratio of Biotin-Ahx-Ub-VS probe labelling (fragment/DMSO); higher = less target engagement (more negative = stronger competition), active = hit call of the paper (q ≤ 0.05, log2 ratio ≤ -1)
Conditions in all cases: compound concentration: 200 uM; treatment time: 3 h
[1] = target: USP9X (UniProt Q93008)
Procedure, shortened: (§1)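 In triplicate, 495 µg of HEK293T lysate per sample was incubated with fragment at 200 µM or vehicle for 3 h. Biotin-Ahx-Ub-VS was then added to 0.5 µM final for 1 h, and labelled DUBs were captured with NeutrAvidin, digested with LysC and trypsin, and measured by diaPASEF LC-MS/MS. Data are average log2 fragment/vehicle ratios by unpaired t-test from global-median-normalised Spectronaut label-free quantities, restricted to proteins with ≥2 unique peptides.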

[2] = target: UniProt O00487
Procedure, shortened: as §1

[3] = target: UniProt O00507
Procedure, shortened: as §1

[4] = target: UniProt P51784
Procedure, shortened: as §1

[5] = target: T1, UniProt Q5T2D3
T1 sequence (whole entry): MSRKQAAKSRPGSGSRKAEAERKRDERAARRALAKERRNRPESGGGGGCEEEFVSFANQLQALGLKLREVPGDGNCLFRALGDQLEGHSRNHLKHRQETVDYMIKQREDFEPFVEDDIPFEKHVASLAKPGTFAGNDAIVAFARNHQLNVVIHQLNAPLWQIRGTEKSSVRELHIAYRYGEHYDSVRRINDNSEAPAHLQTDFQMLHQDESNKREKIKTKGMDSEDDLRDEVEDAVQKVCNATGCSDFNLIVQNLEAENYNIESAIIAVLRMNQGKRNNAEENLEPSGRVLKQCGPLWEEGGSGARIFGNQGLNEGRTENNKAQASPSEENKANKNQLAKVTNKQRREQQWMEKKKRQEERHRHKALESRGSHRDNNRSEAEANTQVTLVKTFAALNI
Procedure, shortened: as §1

[6] = target: T2, UniProt Q8TE49
T2 sequence (whole entry): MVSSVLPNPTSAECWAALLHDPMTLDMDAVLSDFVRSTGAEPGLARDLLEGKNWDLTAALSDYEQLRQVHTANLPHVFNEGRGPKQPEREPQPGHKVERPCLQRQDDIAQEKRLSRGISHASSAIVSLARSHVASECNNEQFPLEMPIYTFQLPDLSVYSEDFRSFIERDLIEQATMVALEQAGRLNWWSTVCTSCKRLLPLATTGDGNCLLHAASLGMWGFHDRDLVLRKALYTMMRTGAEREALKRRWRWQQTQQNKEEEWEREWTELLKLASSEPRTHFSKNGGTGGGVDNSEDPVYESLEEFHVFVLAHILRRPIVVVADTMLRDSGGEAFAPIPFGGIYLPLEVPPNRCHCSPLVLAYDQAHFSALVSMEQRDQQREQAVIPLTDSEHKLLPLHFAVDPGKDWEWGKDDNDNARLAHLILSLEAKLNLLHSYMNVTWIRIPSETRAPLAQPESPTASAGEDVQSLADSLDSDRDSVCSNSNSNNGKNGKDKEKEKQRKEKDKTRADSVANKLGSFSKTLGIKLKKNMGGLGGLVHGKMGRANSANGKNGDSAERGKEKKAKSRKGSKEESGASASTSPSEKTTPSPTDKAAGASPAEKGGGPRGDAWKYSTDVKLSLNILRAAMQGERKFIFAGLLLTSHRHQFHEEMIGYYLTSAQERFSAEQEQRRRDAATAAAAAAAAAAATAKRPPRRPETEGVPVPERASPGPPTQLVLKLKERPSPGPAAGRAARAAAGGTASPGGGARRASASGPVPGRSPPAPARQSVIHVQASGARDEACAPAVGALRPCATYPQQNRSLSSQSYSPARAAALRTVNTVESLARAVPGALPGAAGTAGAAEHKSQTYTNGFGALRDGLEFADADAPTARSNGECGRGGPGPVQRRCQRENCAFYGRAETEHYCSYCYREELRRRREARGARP
Procedure, shortened: as §1

[7] = target: T3, UniProt Q9P2H5
T3 sequence (whole entry): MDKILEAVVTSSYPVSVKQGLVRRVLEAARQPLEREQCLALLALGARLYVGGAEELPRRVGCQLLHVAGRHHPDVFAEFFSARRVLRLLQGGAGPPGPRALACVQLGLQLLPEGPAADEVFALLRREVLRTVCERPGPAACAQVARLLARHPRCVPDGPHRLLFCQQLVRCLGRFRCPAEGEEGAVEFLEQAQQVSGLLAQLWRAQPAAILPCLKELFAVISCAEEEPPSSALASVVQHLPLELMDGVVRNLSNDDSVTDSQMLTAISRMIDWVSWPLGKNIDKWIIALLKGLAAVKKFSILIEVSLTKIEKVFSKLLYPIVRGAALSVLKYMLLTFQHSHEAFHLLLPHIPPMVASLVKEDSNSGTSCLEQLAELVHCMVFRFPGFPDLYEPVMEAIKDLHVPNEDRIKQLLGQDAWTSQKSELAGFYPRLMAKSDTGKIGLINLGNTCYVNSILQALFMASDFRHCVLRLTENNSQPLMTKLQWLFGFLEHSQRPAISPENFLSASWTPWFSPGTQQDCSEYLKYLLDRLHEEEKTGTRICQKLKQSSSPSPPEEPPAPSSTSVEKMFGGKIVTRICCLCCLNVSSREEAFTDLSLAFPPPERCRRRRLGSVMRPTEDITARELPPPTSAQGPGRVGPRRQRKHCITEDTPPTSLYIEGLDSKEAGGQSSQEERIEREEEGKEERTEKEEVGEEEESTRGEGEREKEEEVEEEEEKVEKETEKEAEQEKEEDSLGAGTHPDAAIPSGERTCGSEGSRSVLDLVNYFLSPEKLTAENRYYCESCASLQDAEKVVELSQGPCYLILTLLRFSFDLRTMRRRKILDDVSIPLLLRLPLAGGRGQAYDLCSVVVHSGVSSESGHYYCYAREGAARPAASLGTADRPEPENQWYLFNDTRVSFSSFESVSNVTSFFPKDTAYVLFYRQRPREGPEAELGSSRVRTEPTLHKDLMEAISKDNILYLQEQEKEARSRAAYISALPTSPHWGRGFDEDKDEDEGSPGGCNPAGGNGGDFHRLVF
Procedure, shortened: as §1

[8] = target: T4, UniProt Q9UGI0
T4 sequence (whole entry): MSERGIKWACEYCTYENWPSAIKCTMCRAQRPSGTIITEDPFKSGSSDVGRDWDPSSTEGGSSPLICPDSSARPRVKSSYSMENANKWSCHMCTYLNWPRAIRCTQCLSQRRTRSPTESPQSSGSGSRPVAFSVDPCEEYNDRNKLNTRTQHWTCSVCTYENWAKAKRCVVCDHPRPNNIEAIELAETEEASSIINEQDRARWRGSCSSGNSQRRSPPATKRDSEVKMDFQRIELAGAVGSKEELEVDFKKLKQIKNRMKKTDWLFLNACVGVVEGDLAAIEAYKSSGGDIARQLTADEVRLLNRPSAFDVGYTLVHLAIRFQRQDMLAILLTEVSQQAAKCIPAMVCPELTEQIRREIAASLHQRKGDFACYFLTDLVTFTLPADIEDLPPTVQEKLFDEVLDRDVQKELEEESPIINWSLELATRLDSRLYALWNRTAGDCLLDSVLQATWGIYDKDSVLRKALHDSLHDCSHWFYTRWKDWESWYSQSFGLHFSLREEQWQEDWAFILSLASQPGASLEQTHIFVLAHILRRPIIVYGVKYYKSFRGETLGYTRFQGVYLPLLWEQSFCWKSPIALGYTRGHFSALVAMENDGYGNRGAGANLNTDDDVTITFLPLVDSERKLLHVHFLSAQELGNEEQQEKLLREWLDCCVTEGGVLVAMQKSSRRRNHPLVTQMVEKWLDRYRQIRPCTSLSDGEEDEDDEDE
Procedure, shortened: as §1

[9] = target: T5, YOD1 (UniProt Q5VVQ6)
T5 sequence (whole entry): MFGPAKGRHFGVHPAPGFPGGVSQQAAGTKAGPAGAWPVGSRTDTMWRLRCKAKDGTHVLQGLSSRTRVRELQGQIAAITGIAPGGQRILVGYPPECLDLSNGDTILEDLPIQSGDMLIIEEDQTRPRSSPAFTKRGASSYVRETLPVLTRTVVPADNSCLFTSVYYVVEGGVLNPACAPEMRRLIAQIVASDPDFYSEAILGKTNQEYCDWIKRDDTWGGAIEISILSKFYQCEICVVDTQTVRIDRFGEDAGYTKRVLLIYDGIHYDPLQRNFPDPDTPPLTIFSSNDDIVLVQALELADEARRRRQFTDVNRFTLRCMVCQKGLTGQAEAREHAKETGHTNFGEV
Procedure, shortened: as §1

Measured: log2 ratio of Biotin-Ahx-Ub-VS probe labelling

USP9X, sequence (Q93008 whole entry, the tested form may be a part): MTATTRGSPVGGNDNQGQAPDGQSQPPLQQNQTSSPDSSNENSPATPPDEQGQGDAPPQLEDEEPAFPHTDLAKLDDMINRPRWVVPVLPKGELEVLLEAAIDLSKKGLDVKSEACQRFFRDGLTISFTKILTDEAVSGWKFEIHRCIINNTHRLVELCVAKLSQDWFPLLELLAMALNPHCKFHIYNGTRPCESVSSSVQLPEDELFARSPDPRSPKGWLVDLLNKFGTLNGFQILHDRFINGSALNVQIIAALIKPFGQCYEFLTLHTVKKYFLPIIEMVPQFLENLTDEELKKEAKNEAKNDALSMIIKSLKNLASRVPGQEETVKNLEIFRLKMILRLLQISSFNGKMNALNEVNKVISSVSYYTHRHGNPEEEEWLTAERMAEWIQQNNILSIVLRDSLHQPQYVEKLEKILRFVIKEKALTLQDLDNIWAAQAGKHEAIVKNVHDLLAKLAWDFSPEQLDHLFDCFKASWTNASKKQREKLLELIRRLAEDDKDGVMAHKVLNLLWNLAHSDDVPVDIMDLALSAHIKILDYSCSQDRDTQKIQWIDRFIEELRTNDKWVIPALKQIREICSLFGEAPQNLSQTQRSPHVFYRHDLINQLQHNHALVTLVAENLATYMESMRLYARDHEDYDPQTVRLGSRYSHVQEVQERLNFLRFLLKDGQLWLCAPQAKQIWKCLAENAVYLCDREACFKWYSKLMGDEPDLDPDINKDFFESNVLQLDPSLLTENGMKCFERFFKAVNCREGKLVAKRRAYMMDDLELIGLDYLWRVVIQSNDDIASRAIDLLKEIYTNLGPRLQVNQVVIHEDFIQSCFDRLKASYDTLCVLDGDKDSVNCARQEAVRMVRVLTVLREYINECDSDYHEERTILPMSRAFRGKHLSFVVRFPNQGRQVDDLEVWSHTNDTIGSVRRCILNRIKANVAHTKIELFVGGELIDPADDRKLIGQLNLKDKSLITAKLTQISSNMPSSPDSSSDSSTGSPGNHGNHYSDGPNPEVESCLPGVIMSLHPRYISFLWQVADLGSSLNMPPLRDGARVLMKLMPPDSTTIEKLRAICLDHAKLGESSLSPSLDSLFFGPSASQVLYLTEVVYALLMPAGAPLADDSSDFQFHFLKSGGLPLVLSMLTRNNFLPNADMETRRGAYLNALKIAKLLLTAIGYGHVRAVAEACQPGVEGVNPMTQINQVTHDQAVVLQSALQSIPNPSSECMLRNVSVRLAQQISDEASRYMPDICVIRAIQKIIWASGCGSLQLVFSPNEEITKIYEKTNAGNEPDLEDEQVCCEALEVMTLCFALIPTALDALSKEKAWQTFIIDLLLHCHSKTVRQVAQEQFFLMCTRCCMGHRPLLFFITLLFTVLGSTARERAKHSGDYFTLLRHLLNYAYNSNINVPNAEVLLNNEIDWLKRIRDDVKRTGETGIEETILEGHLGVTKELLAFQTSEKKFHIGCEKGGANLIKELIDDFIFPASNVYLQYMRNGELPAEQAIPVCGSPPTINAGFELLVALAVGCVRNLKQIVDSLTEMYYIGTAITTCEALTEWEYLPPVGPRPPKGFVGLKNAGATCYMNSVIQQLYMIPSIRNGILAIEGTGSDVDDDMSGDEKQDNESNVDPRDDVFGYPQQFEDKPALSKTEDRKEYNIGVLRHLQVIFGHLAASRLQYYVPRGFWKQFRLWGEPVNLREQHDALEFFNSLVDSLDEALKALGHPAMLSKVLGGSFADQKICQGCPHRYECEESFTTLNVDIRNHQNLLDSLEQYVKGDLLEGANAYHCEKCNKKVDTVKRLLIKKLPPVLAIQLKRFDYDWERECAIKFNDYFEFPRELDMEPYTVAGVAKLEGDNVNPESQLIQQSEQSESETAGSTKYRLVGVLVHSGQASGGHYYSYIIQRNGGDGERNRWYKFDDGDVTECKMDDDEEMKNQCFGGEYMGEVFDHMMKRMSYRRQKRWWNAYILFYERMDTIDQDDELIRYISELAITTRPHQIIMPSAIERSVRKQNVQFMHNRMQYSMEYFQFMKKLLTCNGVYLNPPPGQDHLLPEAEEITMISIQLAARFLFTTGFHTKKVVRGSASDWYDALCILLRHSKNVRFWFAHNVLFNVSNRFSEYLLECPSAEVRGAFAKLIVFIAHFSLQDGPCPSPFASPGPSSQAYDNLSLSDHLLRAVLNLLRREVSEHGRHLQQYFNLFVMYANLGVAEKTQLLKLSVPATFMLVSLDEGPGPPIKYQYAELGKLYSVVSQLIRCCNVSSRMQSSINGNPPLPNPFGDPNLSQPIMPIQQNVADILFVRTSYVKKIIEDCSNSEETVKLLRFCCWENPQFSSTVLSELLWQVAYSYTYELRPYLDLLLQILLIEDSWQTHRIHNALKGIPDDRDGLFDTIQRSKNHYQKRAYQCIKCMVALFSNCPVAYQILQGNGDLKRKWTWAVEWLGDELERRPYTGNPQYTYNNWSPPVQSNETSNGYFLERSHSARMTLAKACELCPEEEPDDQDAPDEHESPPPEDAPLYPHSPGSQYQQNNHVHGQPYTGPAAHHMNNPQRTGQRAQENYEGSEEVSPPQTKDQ
UniProt P51784, sequence (P51784 whole entry): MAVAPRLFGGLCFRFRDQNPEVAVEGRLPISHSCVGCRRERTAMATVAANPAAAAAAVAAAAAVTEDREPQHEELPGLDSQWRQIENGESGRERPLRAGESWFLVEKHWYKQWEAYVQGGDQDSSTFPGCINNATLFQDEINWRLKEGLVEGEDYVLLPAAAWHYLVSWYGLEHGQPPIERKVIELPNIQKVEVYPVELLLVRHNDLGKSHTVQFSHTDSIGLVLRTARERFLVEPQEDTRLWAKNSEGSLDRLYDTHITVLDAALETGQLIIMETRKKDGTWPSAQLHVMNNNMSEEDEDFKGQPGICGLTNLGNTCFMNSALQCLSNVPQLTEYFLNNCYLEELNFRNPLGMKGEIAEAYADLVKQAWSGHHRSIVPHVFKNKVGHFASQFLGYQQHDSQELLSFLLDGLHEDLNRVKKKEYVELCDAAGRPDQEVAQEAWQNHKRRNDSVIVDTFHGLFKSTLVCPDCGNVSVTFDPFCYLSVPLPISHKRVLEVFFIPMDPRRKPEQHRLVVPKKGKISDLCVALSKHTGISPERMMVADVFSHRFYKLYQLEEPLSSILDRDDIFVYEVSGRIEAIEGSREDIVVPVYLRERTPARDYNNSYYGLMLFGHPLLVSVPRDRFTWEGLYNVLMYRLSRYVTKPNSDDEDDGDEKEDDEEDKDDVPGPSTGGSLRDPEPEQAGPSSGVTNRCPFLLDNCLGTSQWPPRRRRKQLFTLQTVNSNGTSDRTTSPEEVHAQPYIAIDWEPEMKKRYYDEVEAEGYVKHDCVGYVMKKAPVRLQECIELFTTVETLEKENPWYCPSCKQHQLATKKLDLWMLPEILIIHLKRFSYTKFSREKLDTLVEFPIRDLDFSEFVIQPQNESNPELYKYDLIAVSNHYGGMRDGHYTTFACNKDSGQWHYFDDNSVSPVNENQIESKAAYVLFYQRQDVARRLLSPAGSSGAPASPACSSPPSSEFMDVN
UniProt O00487, sequence (O00487 whole entry): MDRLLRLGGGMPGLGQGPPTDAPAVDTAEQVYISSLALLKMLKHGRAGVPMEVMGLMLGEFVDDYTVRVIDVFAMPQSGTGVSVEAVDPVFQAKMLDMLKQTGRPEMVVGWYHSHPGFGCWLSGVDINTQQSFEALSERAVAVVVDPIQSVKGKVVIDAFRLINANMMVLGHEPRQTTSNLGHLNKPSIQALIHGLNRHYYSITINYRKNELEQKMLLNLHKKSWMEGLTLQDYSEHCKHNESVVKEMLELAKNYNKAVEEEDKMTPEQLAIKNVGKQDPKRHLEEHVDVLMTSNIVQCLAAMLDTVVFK

O=C(CCl)NCc1noc(C2CC2)n1
inactive: [1] -0.268 | [2] -0.16 | [3] -0.504 | [4] 0.0106 | [5] -0.464 | [6] -0.385 | [7] -0.13 | [8] -0.133 | [9] -0.415
